Compound activity: PubChem, National Center for Advancing Translational Sciences (NCATS)
Rows were chosen to be rich in hits. Some 4.7% of all compounds tested hit in one or more screens of this group.
D1 ag: human D1 receptor agonism | P21728 | HEK293 T-REx D1 cells, calcium flux, agonist mode | activation, % at 2 µM | 360,000 compounds, 1% hits | AID 504660
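Agonism was scored from calcium flux recorded over 180 s (1 read/s) after pintool compound addition, following a 10-cycle baseline. Cells were inducible force-coupled HEK293 TREx D1, plated overnight at 30 C and loaded with no-wash calcium dye.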
D1 PAM: human D1 dopamine receptor positive modulation; P21728; HEK293 TREx D1 cells, calcium flux, dopamine EC20 potentiation; potentiation, % at 10 µM; 360,000 compounds, 0.036% hits; in the data active means potentiation above about 30%
TRHR PAM: allosterically enhances the human TRH receptor; AID 493056; 360,000 compounds, 0.66% hits; enhancement, % at 2 µM; TRHR cells, fluo-8 calcium fluorescence, EC20 TRH enhancement; in the data active means enhancement above about 30%
Target sequence (P34981 whole entry, looked up): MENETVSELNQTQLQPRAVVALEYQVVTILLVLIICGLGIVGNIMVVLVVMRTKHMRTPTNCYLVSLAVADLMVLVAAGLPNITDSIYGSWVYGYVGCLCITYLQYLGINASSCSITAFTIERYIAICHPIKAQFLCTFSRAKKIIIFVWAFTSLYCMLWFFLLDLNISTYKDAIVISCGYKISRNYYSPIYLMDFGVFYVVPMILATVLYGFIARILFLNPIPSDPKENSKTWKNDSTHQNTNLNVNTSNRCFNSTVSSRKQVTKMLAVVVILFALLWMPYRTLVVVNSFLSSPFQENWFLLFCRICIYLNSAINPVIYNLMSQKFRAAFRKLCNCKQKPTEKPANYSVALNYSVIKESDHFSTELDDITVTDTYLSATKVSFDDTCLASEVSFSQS
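TRHR-expressing cells loaded with fluo-8 calcium dye were read kinetically (ex 480/em 530) during compound addition, then stimulated with an EC20 of TRH (10 nM final). Enhancement of the Gq-mediated intracellular calcium response was scored.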
D1 antag: antagonists of human D1 dopamine receptor. P21728. HEK293 TREx D1 cells, calcium flux, dopamine EC80; hits give low values. activity change, negative = inhibition, % at 10 µM. 360,000 compounds, 3.2% hits; in the data active means activity change below about -30%
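Using tetracycline-induced force-coupled D1 Hek293 cells and a calcium dye, signals were followed for 180 s after compound, then for 180 s after EC80 dopamine, to detect inhibitors.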
TRHR agonist: agonists of human TRH receptor; P34981; TRHR cells, calcium flux fluo-8, FDSS agonist mode; activation, % at 2 µM; 360,000 compounds, 0.18% hits
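Agonist-mode FDSS calcium read (Ex 480/Em 530, 1 s cycles) in 1536-well TRHR cells with fluo-8 dye, after 10-cycle baseline and 23 nL compound addition; TRH at EC20 (10 nM final) added afterwards for the enhancer phase.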
Of the large screens only hits and unclear results are named; the others gave an inactive call. Unless noted, no stated cut-off is given here; in the data, active means activation above about 30%; inactive means the rest.

COc1ccccc1NC(=O)C1=C(C)Nc2c(C(=O)Nc3cccc(C)c3)cnn2C1c1ccccc1Cl (stereo unspecified)	none
Cc1cc(C)c(-c2csc(NC(=O)C3=COCCO3)n2)c(C)c1	D1 antag -30
CC(C)CCN(Cc1ccco1)C(=O)Cn1ncc2c([nH]c3ccccc32)c1=O	none
COc1ccc2[nH]c3c(N4CCc5ccccc5C4)ncnc3c2c1	D1 antag -32.1
COc1ccc(CNC(=O)C(CCSC)NS(=O)(=O)c2ccc3c(c2)oc(=O)n3C)cc1 (stereo unspecified)	none
Cc1ccc2c(=O)cc(C(=O)Nc3c(C)cccc3C)oc2c1	D1 antag -32
CCOc1ccc(CCNC(=O)c2c3c(nc4ccccc24)C(=O)N(C2CCCCC2)C3)cc1	none
O=C(Nc1ccc(Cl)cc1)Nc1nc(-c2sccc2Br)cs1	none
CCCN1CCc2c(sc(NC(=O)c3ccc(S(=O)(=O)N(C)c4ccccc4)cc3)c2C(N)=O)C1	D1 ag 133, TRHR agonist 63
CCOc1cc(S(=O)(=O)n2ccnc2)ccc1Br	none
CCc1ccc(Nc2nnc(SCC(=O)N(C)C3CCS(=O)(=O)C3)s2)cc1 (stereo unspecified)	D1 antag -70.3
COc1ccccc1NC(=S)N(Cc1ccccc1)Cc1cccs1	D1 antag -54
Cc1ccccc1Oc1cc(NC(=O)CCCn2nc(C)c([N+](=O)[O-])c2C)cc([N+](=O)[O-])c1	none
COCCN1C(=O)/C(=C/c2ccc(N3CCCC3)cc2C)SC1=S	D1 ag 224, TRHR agonist 53
COc1ccc(NS(=O)(=O)c2cccc(NC(=O)c3cnccn3)c2)cc1Br	D1 antag -31
CC1CCCCC12NC(=O)N(CC(=O)Nc1cccc(S(=O)(=O)N3CCCCC3)c1)C2=O (stereo unspecified)	D1 antag -52.9
COc1cccc(N2CC(NC(=O)C(=O)c3c[nH]c4ccccc34)CC2=O)c1 (stereo unspecified)	D1 antag -35
Cc1cc(Nc2ccc(F)cc2)n2c(nc3ccccc32)c1C#N	none
COc1ccc(CN2CCC(CO)(CCOc3ccccc3)CC2)cc1C	D1 ag 48
COc1ccc(C2/C=C\CN(C(=O)c3ccc(C)cc3)[C@H](Cc3ccccc3)C(=O)N2Cc2ccc(F)cc2)cc1 (stereo partly specified)	D1 antag -49.9
O=C(CCn1c(=O)sc2ccccc21)NCc1ccco1	D1 ag 78.8
Cc1cc(C)c2c(n1)sc1c(-c3ccccc3)c(C#N)c(N)nc12	none
CN1CCN(C(=O)CCN2C(=O)/C(=C\c3ccc(Cl)cc3)SC2=S)CC1	D1 antag -43.5
O=C(O)c1ccc(N/N=C/C2=C(N3CCOCC3)C(=C\c3ccccc3)/CC2)cc1	D1 ag 83
CCCOc1ccccc1C(=O)N1CCC(c2nc3ccccc3s2)CC1	none
CC1CCCN(C(=O)COC(=O)Cc2c[nH]c3ccccc23)C1 (stereo unspecified)	none
Cc1ccc(S(=O)(=O)c2cnc(SC(C)C(=O)Nc3ccccc3)[nH]c2=O)cc1 (stereo unspecified)	none
COc1ccccc1N1CCN(C(=O)c2cnn(-c3cccc(Cl)c3)c2C2CCN(C(=O)OC(C)(C)C)CC2)CC1	none
COc1ccc([S+](=O)([O-])N2CCN([S+](=O)([O-])c3ccc4c(c3)OCCO4)CC2)c(OC)c1	none
COc1cc(OC)c2c(-c3ccccc3)cc(=O)oc2c1C(CC(=O)N1CCN(c2ccccc2)CC1)c1ccc2c(c1)OCO2 (stereo unspecified)	none
CCOc1ccc(/C=C/C2=Cc3c(sc(NC(=O)CSc4n[nH]c(N)n4)c3C#N)C(C)(C)C2)cc1	D1 ag 60.0, D1 PAM 31.4
Cc1ccc(C)c(Cn2c(=O)n(CCCC(=O)NCCc3ccc(Cl)cc3)c(=O)c3ccccc32)c1	none
Cc1cc2c(s1)c1cnn(Cc3ccc(C(C)(C)C)cc3)c(=O)c1n2C	none
COC(=O)c1ccc2nc(C)cc(Nc3ccccc3C)c2c1	D1 antag -33
Cc1c(C)n(C)c2ccc(C(=O)NCCc3ccc(Cl)cc3)cc12	D1 antag -59
CN(C)c1ccc(/C=N/N(CCO)C2=NS(=O)(=O)c3ccccc32)cc1	D1 ag 40
COc1cccc(C(=O)N2CCC(C(=O)NCc3ccco3)CC2)c1	none
CSc1ccc(CN2CCC(CO)(CCOc3ccccc3)CC2)cc1	D1 ag 41
COc1ccc(CCNC(=O)c2ccc3c(c2)N(Cc2ccccc2F)C(=O)c2ccccc2S3=O)cc1OC (stereo unspecified)	none
COc1ccc(S(=O)(=O)N2CCN(C(=O)c3ccc4ccccc4n3)CC2)cc1	none
O=c1c2cc3c(cc2[nH]c(=S)n1C1CCN(Cc2ccccc2)CC1)OCO3	D1 antag -32
COc1cccc(-c2nnc(NC(=O)c3cccc(F)c3)o2)c1	TRHR PAM 33.2
Cc1ccccc1C(=O)Nc1ccnn1C1CCN(C(=O)c2ccoc2)CC1	D1 antag -44.5
CC(C)(C)C(=O)C1=C(O)C(=O)N(Cc2ccccc2)C1c1ccccc1F (stereo unspecified)	D1 ag 54
Cc1nn(C)c(C(=O)NCc2ccc(Cl)cc2)c1Cl	D1 antag -62.5
CN1C(=O)C(CC(=O)O)S/C1=N\N=C\c1ccc(O)cc1O (stereo unspecified)	none
C[N+](C)(C)CCCCCCC(=O)/C=N/O	none
CCc1ccccc1NC(=O)c1ccc2c(O)c(S(=O)(=O)c3ccc(OC)cc3)c(=O)[nH]c2c1	none
O=S(=O)(c1ccccc1)N1CCSC1c1ccco1 (stereo unspecified)	TRHR PAM 34, D1 antag -44
Cc1ccccc1S(=O)(=O)Cc1ccc(C(=O)NCCCN2CCCC2)o1	none
COc1ccc(CCN2CC(C(=O)N(C)Cc3ccc4nsnc4c3)CCC2=O)cc1 (stereo unspecified)	none
Cc1ccc(NC(=O)Cn2ccsc2=N)cc1S(=O)(=O)N(C)C	none
Clc1ccc(-c2noc3ncnc(N4CCCCC4)c23)cc1	none
Cc1cc(C)c(OCC(=O)Nc2ccccc2N2CCCCC2)c(C)c1	none
COc1cc(NC(=O)c2cc(OC)c(OC)c(OC)c2)ccc1NC(=O)c1cccs1	none
COc1ccc(NC2CCCN(C(=O)CCN3Cc4ccccc4C3=O)C2)cc1 (stereo unspecified)	D1 antag -94
Cc1ccc(OCc2nc(-c3ccc(C(=O)N4CCN(c5cc(Cl)ccc5C)CC4)cc3)oc2C)cc1	D1 antag -33.9
CCc1c(C)c2cc(Cl)c(O)c(CN(C)C)c2oc1=O	none
OC(CNCc1cccs1)c1ccccc1 (stereo unspecified)	D1 antag -41
Cc1ccc(-c2onc(C)c2C)cc1S(=O)(=O)NCc1ccc(N(C)C)cc1	D1 antag -32
O=C(COC(=O)CNC(=O)c1ccc(Cl)cc1Cl)NNC(=O)c1ccccc1	none
CCOc1ccc(-c2cn3c(n2)sc2cc(C(=O)NCCCN4CCCCC4)ccc23)cc1	none
